Data taken from PubChem BioAssay AID590 (National Center for Advancing Translational Sciences (NCATS), 2007).
The whole screen tested about 59,000 compounds, of which about 6,500 (11%) were called active. About 15% were inconclusive and are not listed. No stated cut-off is given here; in the data, active means max dye-equivalent concentration above about 10 nM; inconclusive means mostly about 1.1 nM to 9.6 nM; inactive means weaker than that. What follows is part of a selection rich in actives, with near analogues and random picks from the rest.

Test: qHTS Assay for Spectroscopic Profiling in A350 Spectral Region
Conditions: Compound autofluorescence, 340/450 nm, Alexa 350 dye-equivalents; hits give high values

| SMILES | max dye-equivalent concentration |
| --- | --- |
| CCN1CCCC1CNc1ncnc2c1[nH]c1ccc(F)cc12 (stereo not drawn) | 14 nM (active) |
| Fc1ccccc1CCNc1nnnn1-c1ccccc1 | inactive |
| CC(=O)Nc1cccc2c1[n+]([O-])c(C)c(C)[n+]2[O-] | inactive |
| CN(C)c1ccnc2sc3c(=O)n(Cc4ccccc4)cnc3c12 | 32 nM (active) |
| Cc1cc(NC(=O)COn2nnc3ccccc32)no1 | inactive |
| Cc1ccc(NC(=O)CCN2CCc3ccccc3C2)cc1 | inactive |
| Cc1c(C(=O)N2CCOCC2)[nH]c2ccc(OCc3ccccc3)cc12 | inactive |
| CCOC(=O)N1CCN(C(=O)c2ccc(S(=O)(=O)c3ccc(C)cc3)c(NC(C)=O)c2)CC1 | inactive |
| O=C(NCCCNC(=O)NC1CCCCC1)NC1CCCCC1 | inactive |
| CCCOP(=O)(c1ccc(N(C)C)cc1)C(O)c1cc(OC)c(OC)c(OC)c1 (stereo not drawn) | inactive |
| COc1ccc(S(=O)(=O)N2CCCCC2)cc1Br | inactive |
| CCCCOC(=O)c1[nH]c(C)c(C(=O)OC)c1C | 450 nM (active) |
| c1ccc(CSc2nnc(-c3ccco3)n2Cc2ccccc2)cc1 | inactive |
| CC(c1ccccc1)n1c(NCCCn2ccnc2)nc2c1c(=O)[nH]c(=O)n2C (stereo not drawn) | inactive |
| Cn1c(NC(=O)c2ccco2)c(-c2ccccc2Cl)c(=O)c2ccccc21 | inactive |
| COc1ccccc1NC(=O)CSc1nc2sc(C)c(C)c2c(=O)n1Cc1ccco1 | inactive |
| CC(=O)OC(C)C[N+](C)(C)C (stereo not drawn) | 570 nM (active) |
| Cc1cn(C2C=CC(CO)O2)c(=O)[nH]c1=O (stereo not drawn) | inactive |
| Cc1ccccc1NC(=O)c1ccccc1 | inactive |
| Oc1ccccc1CNCc1ccccc1O | inactive |
| CCOc1ccc2nc(N3CCCN(C(=O)Nc4ccccc4C)CC3)c(C#N)cc2c1 | 16 nM (active) |
| Cc1cccc(N=C2NC(=O)CS2)c1C | inactive |
| CCC1=C(C(=O)OC)C(c2cc(OC)ccc2OC)C(C#N)=C(N)O1 (stereo not drawn) | inactive |

| SMILES | max dye-equivalent concentration |
| --- | --- |
| COc1cccc(Nc2ncc3ncc(=O)n(C4CC4)c3n2)c1 | inactive |
| CCCCNC(=O)CSc1nnc(-c2ccco2)n1C | inactive |
| CC1(C)CCCC2=C1CC1C(=O)N(c3ccccc3)C(=O)C1C2 (stereo not drawn) | inactive |
| CCOC(=O)c1c(C)c(C(=O)NCCc2ccc(S(N)(=O)=O)cc2)c(C)n1CC | inactive |
| Cc1ccc(NC(=O)CN2CCC3(O)CCCCC3C2c2ccc3c(c2)OCO3)c(C)c1 (stereo not drawn) | inactive |
| O=C1c2ccccc2C(=O)C1c1ccccc1 | inactive |
| Cc1cc(=O)oc(C)c1C(=O)NC1CC(C)(C)NC(C)(C)C1 | inactive |
| O=C(CCCN1C(=O)C2C3C=CC(C3)C2C1=O)N1CCN(c2ccccc2)CC1 (stereo not drawn) | inactive |
| CC(=O)c1ccc(N2C(=NC(=O)C(C)C)SC3CS(=O)(=O)CC32)cc1 (stereo not drawn) | inactive |
| CC(Nc1nc(N2CCCC2)nc2ccccc12)c1ccccc1 (stereo not drawn) | 170 nM (active) |
| CCOc1cc2[nH]c(=S)n(CCCN3CCCC3=O)c(=O)c2cc1OCC | inactive |
| COCCn1c(=O)c(-c2cc(F)cc(F)c2)nc2cnc(N3CCNCC3)nc21 | 390 nM (active) |
| COc1ccc(OCc2cccc(C(=O)N3CCCC3)c2)cc1 | 18 nM (active) |
| O=C(CSc1nnc(-c2c[nH]c3ccccc23)n1-c1ccc(F)cc1)NCc1ccco1 | inactive |
| O=C(Nc1ccc(Oc2ccccc2)cc1)c1ccco1 | inactive |
| CC(CCO)Nc1nc2c([nH]1)c(=O)n(C)c(=O)n2C (stereo not drawn) | inactive |
| COc1ccc(NC(=O)N2CC3(CCN(C(=O)c4cccn4C)CC3)C2)cc1 | inactive |
| Cc1ccc(OCc2nc(C#N)c(N3CCCC3)o2)cc1 | inactive |
| CC(=O)NC(Cc1ccc(F)cc1)C(=O)O (stereo not drawn) | inactive |
| CCOC(=O)CN(C(=O)CN1CCOCC1)c1ccc(Br)cc1 | inactive |
| CC1CCCC(NC(=O)CSc2nccn2C)C1C (stereo not drawn) | inactive |
| CCOC(=O)N1CCN(C(=O)C2CCN(c3ncnc4c3sc3cccc(F)c34)CC2)CC1 | 18 nM (active) |
| CCOC(=O)CNC(=O)CSc1nnc(-c2cccc(OC)c2)n1CC | inactive |

| SMILES | max dye-equivalent concentration |
| --- | --- |
| CCC(C)NC(=O)C1CCC(=O)N1Cc1ccc(C)cc1 (stereo not drawn) | inactive |
| CN(C)CCCNc1c2c(c(C#N)c3nc4ccccc4n13)CCC2 | 94 nM (active) |
| Cc1ccc(F)cc1NC(=O)c1cccc(N(C)C)c1 | inactive |
| Nc1ccc(-c2nnc(-c3ccc(-c4ccccc4)cc3)o2)cc1 | 300 nM (active) |
| Fc1ccc(-c2ccc(-c3nn4c(-c5ccco5)nnc4s3)o2)cc1 | 68 nM (active) |
| COc1ccc2nc(NC3=NCN(CC4CCCO4)CN3)nc(C)c2c1 (stereo not drawn) | 82 nM (active) |
| CCCSc1nc2c(c(=O)n(C)c(=O)n2C)n1Cc1ccc(C)cc1 | inactive |
| CCc1nc2ccccc2n(CCOCCOCCn2c(=O)c(CC)nc3ccccc32)c1=O | 45 nM (active) |
| COc1ccccc1Cc1nc(-c2ccc(C)cc2)no1 | 17 nM (active) |
| Cc1ccc(CNC(=O)C2CCCN(S(C)(=O)=O)C2)cc1 (stereo not drawn) | inactive |
| COc1ccccc1OCCC(=O)OCC(=O)NC(=O)NC(C)(C)C | inactive |
| O=S(=O)(Nc1ccccn1)c1ccc(Oc2ccccc2)cc1 | inactive |
| N#Cc1ccc(CN2CCCC3(CCN(C(=O)c4ccco4)CC3)C2)cc1 | inactive |
| O=C(CSc1nnc(-c2cnccn2)n1Cc1ccco1)c1ccc(Cl)c(Cl)c1 | inactive |
| CCN(CC)C(=O)c1sc(NC(=O)c2ccco2)c(C#N)c1C | inactive |
| Cc1cc(C)c2c(c1)c(C)cc1nnc(SCC(=O)NCc3ccco3)n12 | inactive |
| COc1ccc(NC(=O)CN(C)S(=O)(=O)c2ccccc2)cc1OC | inactive |
| CC(=O)N1CCN(C(=O)c2cccc(S(=O)(=O)Nc3ccc(C)cc3)c2)CC1 | inactive |
| COc1ccc(-n2c(C)cc(C(=O)CSc3nnc(-c4cccs4)o3)c2C)cc1 | inactive |
| Cc1ccc(O)c(NC(=O)COc2cc(C)ccc2C)c1 | inactive |
| COc1ccccc1CNC(=O)C1CCN(S(C)(=O)=O)CC1 | inactive |
| CCC(=O)c1ccc(OCC(O)CN2CC(C)OC(C)C2)cc1 (stereo not drawn) | inactive |
